In PubChem BioAssay:
Unmarked numbers belong to inactive results. No rule for the calls is given here.

Target: Pantothenate synthetase (Mycobacterium tuberculosis (strain ATCC 25618 / H37Rv)) (UniProt P9WIL5)
Assay: Recombinant Mtb pantothenate synthetase (PanC) inhibitors, coupled enzyme, confirmatory (AID 375);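 also: 0% = full reaction with vehicle and 100% = no enzyme background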
Conditions: coupled enzyme assay; at 10 µM, hits give high values

Pantothenate synthetase (Mycobacterium tuberculosis (strain ATCC 25618 / H37Rv)), sequence (P9WIL5 whole entry, looked up): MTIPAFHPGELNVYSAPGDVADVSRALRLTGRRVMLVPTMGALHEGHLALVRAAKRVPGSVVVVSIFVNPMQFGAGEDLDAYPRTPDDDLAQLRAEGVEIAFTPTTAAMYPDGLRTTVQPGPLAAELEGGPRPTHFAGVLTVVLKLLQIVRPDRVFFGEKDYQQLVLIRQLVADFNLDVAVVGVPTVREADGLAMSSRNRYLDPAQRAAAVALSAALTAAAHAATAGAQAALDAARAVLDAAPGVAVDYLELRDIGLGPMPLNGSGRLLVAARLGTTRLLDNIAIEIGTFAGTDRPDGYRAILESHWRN

| SMILES | inhibition |
| --- | --- |
| OC(CCN1CCCCC1)(c1ccccc1)C1CCCCC1 (stereo not given) | 0% |
| CCC1CCCCN1S(=O)(=O)c1ccc(C(=O)Nc2nnc(-c3cccs3)o2)cc1 (stereo not given) | 2% |
| Brc1ccc(-c2nnc3sc(CN4CCC5(CC4)OCCO5)cn23)cc1 | 0% |
| O=S1(=O)CCN2C(=N1)SC1=C2CCN(Cc2ccccc2)C1 | 2% |
| C=CCSc1nc2sc(C)c(C)c2c(=O)[nH]1 | 10% |
| COCc1nnc(NS(=O)(=O)c2ccc(Br)cc2)s1 | 2% |
| CCOc1cccc(/C(O)=C2/C(=O)C(=O)N(CCN3CCOCC3)C2c2cccnc2)c1 (stereo not given) | 0% |
| CCC(=O)N1CCCc2cc(S(=O)(=O)N3CCCc4ccccc43)ccc21 | 4% |
| CCOc1ccc2[nH]c(=O)c(CN(CCOC)C(=O)N3CCOCC3)cc2c1 | 8% |
| CC(=O)c1cccc(NC(=O)c2ccc(NS(C)(=O)=O)cc2)c1 | 1% |
| Cc1ccc(NCc2nnc(SCC(=O)NCc3ccco3)n2CC2CCCO2)cc1Cl (stereo not given) | 3% |
| O=C(CCC(=O)OCCCC(F)(F)C(F)(F)F)NC1CCCCC1 | 0% |
| COc1ccc(Nc2nc(Nc3ccc(OC)cc3)nc(-n3[nH]c(=O)c(C)c3C)n2)cc1 | 0% |
| Cn1c(=O)c2c(nc(SCCCC#N)n2Cc2ccccc2F)n(C)c1=O | 0% |
| O=c1[nH]c(NCc2ccco2)nnc1Cc1ccccc1Cl | 0% |
| OC(CCN1CCCC1)(c1ccccc1)C1CCCCC1 (stereo not given) | 1% |
| Cn1c(SCC(=O)Nc2ccc3c(c2)OCO3)nnc1-c1cnccn1 | 1% |
| COC(=O)c1ccccc1NC(=O)C1CC=CCC1C(=O)O (stereo not given) | 0% |
| CN(C1CCCCC1)S(=O)(=O)c1ccc(NC(=O)c2ccco2)cc1 | 0% |
| COc1ccc(C(=O)CSc2nnc(C3CCCCC3)n2N)c(OC)c1 | 0% |

| SMILES | inhibition |
| --- | --- |
| CCCc1cc(-n2ccnc2)n2c(nc3ccccc32)c1C#N | 0% |
| COc1nc(OC)nc(N2CCC(C(=O)NCc3cccs3)CC2)n1 | 0% |
| O=C(Nc1ccc(Cl)cc1)C1CC=CCC1C(=O)OCC(F)(F)C(F)F (stereo not given) | 0% |
| CCOC(=O)c1c(NC(=O)c2nn(CC)cc2Br)c(C#N)cn1-c1ccccc1 | 0% |
| Cn1c(=O)c2c(nc(-n3ccnc3)n2C)n(C)c1=O | 0% |
| Cc1nc(SCC#N)c2c(C)c(C)sc2n1 | 0% |
| CCOC(=O)CNS(=O)(=O)c1c(C)noc1C | 0% |
| CC(C)(C)NC(=O)CN(C(=O)CS(=O)CC(=O)Nc1ccc(F)cc1)c1ccc(Cl)cc1 (stereo not given) | 0% |
| Cn1c(=O)c2ncn(CC(=O)NCCOc3ccccc3)c2n(C)c1=O | 0% |
| C=CCSc1ncccc1C(=O)O | 0% |
| O=C(COc1ccccc1)N1CCN(C(=O)c2cccc(F)c2)CC1 | 1% |
| Cc1cc(C)cc(NC(=O)N2CCC(c3nc4ccccc4o3)CC2)c1 | 7% |
| Nn1c(SCC(=O)NC2CCCCC2)nnc1-c1ccc(Cl)cc1 | 2% |
| CC(COc1ccccc1)N(CCCl)Cc1ccccc1 (stereo not given) | 0% |
| CCSc1nnc(NC(=O)c2ccccn2)s1 | 1% |
| O=C(CN1CCN(c2nc(-c3ccc(Cl)cc3)cs2)CC1)NCc1ccco1 | 4% |
| CN(C)C(=O)COc1ccc2cc(-c3ccccc3)c(=O)oc2c1 | 1% |
| CN(C)S(=O)(=O)Nc1ccc(Br)cc1F | 0% |
| CCOC(=O)CSc1nc2ccccc2n2cnnc12 | 0% |
| O=C(NCc1nnc(SCC(=O)N2CCC(Cc3ccccc3)CC2)o1)c1ccccc1F | 0% |
